Screening results as filed in PubChem BioAssay.
Shown are actives, neighbours in structure and some others; about 6.2% of the full set was active somewhere.
Gal4-VP16 FLuc – inhibits Gal4-VP16 luciferase reporter, ROR gamma counter-screen. Drosophila S2 Gal4-VP16 UAS-luciferase, luminescence, 20 h. Potency, µM (series often up to 53.6 µM), inactives show top-dose activity, negative = inhibition, usual class: inhibitors. 310,000 compounds, 3.5% hits. AID 2546;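 also: Gal4-VP16 expression switched on by copper sulfate through the metallothionein promoter; nearly all actives have a fitted effect of over 50% in size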
KinaseGlo FLuc – counter-screen: inhibitors of Kinase-Glo firefly luciferase. Potency, µM (series often up to 38.3 µM), without a hit: top-dose activity change, negative = inhibition, actives largely listed as inhibitors. 200,000 compounds, 0.28% hits. Q27757. Kinase-Glo luciferase, ATP luminescence, 8 min. AID 1379; also: nearly all actives have a fitted effect of over 60% in size
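Kinase-Glo luciferase light output from ATP and luciferin was measured with 10 uM ATP, within the enzyme's linear range. Buffer: 50 mM imidazole pH 7.2, 50 mM KCl, 7 mM MgCl2, 0.01% Tween 20, 0.05% BSA; luminescence read after 8 min at ambient temperature.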
RORg inh – inhibitors of mouse ROR gamma transcriptional activity; 310,000 compounds, 5.4% hits; Drosophila S2 Gal4-RORgamma UAS-luciferase reporter, 20 h; AID 2551; Potency, µM (titrated, usually from 53.6 µM), for the others: at the top dose activity change, negative = inhibition, hits mostly inhibitors; also: nearly all actives have a fitted effect of over 60% in size
Target sequence (P51450 whole entry, looked up, the tested form may be a part): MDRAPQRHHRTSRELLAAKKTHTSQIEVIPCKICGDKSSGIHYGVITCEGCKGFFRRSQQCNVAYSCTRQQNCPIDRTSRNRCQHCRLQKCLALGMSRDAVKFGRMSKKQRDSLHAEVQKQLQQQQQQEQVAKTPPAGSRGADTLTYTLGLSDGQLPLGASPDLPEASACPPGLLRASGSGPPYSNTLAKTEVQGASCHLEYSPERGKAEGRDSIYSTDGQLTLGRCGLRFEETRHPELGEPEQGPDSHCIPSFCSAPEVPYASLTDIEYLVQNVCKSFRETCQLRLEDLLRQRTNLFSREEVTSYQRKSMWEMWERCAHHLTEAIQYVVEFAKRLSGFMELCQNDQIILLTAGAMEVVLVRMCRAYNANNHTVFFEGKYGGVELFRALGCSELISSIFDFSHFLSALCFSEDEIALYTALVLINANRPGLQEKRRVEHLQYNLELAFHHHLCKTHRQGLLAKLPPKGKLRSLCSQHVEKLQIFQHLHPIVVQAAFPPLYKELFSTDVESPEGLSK
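Luciferase reporter read in Schneider cells carrying Gal4-RORγ (mouse) and UAS-Photinus luciferase; cells given compound 1 h before 700 uM copper sulfate induction, then incubated 20 h at ambient temperature.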
* = called active by the depositor; ? = inconclusive; nt = no result given; [ ] = remark or other dose. Calls follow the shape of the dose curve; as a rule, active = well fitted curve in the direction sought with a large enough effect; inconclusive = small, poorly fitted or top-dose-only effect, or another doubt; inactive = no such curve, though single readings can be large; an effect the other way counts as inactive or inconclusive. % is scaled to controls: 0 for no effect and ±100 for the full control effect; potency is read from the fitted curve at half-maximal effect.

SMILES	Gal4-VP16 FLuc	KinaseGlo FLuc	RORg inh
COc1ccc(-n2c(=O)c(-c3ccc(F)c(F)c3)nc3cncnc32)cc1	-4%	nt	-1%
CN(c1ccccc1)S(=O)(=O)c1cccc(NC(=O)COC(=O)C2CCCCC2)c1	4%	nt	-1%
CC(=O)c1c(N)[nH]c(-c2ccccc2)nc1=S	0.79µM*	7%	0.32µM*
CNc1cc(CSC)nc(SCc2ccc(Cl)cc2Cl)n1	-10%	-1%	18%
S=C(Nc1ccc(Cl)c(Cl)c1)N1CCOCC1	6%	-1%	-36%
Cc1cc(/C=N/NC(=O)c2cccc(F)c2)c(C)n1-c1ccccc1	13µM*	-7%	5.6µM*
O=C(CN1C(=O)c2cccnc2Oc2ccc(Cl)cc21)NCCC1=CCCCC1	-12%	nt	19%
CCN(CC)C[C@@H](O)CN1CCCCc2nc(C)c(C)cc21	-8%[10 µM]	nt	1%[10 µM]
CC(NC(=O)CSC1=NCCS1)c1ccccc1 (configuration not stated)	-4%	nt	5µM*
CC(C)(C)OC(=O)n1cc(C(=O)c2ccccc2O)cn1	-5%	nt	-16%
Cc1oc2c(c1C(=O)c1ccccc1)C(=O)C(=O)c1ccccc1-2	3.2µM*	-9%	2.8µM*
S=C(N/N=C/c1cccs1)NC1CC2CCC1C2 (configuration not stated)	3.2µM*	nt	0.79µM*
COc1cn(-c2ccccc2)nc1C(=O)NCc1ccc(C)cc1	-2%	nt	16%
CCOc1ccc(-c2n[nH]c(=S)n2Cc2ccccc2)cc1	5.6µM*	nt	6.3µM*
COc1ccc(OC)c(/C=N/n2c(COc3ccccc3)n[nH]c2=S)c1	-16%	nt	?
COc1ccc2[nH]c(CN3CCN(CC=C(C)C)C(CCO)C3)c(C)c2c1 (configuration not stated)	-8%	nt	-11%
COC(=O)Cn1cnc2c(cnn2-c2ccc(C)cc2)c1=O	-9%	nt	32%
O=C(COc1ccc(Cl)cc1Cl)NNC(=S)NCc1ccco1	?	-3%	3.2µM*
C=CCn1c(-c2cc3c(s2)CCC(CC)C3)n[nH]c1=S (configuration not stated)	?	-2%	2.2µM*
O=c1c(Br)c(NCc2ccccc2)cnn1-c1ccc(F)cc1	-13%	2%	44%
CC(C)C[C@H]1COC(c2ccc(Br)cc2)=N1	0%	4%[39.9 µM]	-9%
O=C(NC(=S)Nc1ccc(CN2CCCCC2)cc1)c1cccc(OCc2ccccc2)c1	?	0%	10µM*
S=C([S-])NCCNC(=S)[S-].[Zn+2]	7%	nt	-15%
Cc1cc(C)nc(N/N=C/c2sccc2C)n1	-23%	-27%	?
Cc1nc(NCCc2ccccc2)c2nnn(Cc3ccccc3)c2n1	-15%	nt	-19%
SMILES	Gal4-VP16 FLuc	KinaseGlo FLuc	RORg inh
O=C(NC(=S)NCc1ccccc1)c1ccc(Br)o1	13µM*	nt	?
CC(NC(=S)NC1CCCCC1)c1ccccc1 (configuration not stated)	?	nt	-18%[1.91 µM]
CCc1ccc(C2=NN(C(=O)OC)C(O)(C(F)(F)F)C2)cc1 (configuration not stated)	?	-11%	11µM*
Cc1cc(C(=O)N2CCN(c3ncccn3)CC2)c(C)o1	-1%[0.365 µM]	4%	22µM*
COc1ccc([C@]23Cc4c(ccc5ccccc45)C(O2)C2=C(CC4(CCCCC4)OC2=O)O3)cc1	-5%[10 µM]	nt	-22%[10 µM]
Cc1ccc(S(=O)(=O)N(C)C)cc1NC(=S)N(CCC#N)Cc1cccnc1	?	-1%	-28%
COc1ccccc1NC(=S)NC(=O)C(C)(C)C	-3%	nt	23%
Cc1cccc(-c2n[nH]c(=S)n2Cc2ccccc2)c1	0.56µM*	2%	0.79µM*
Cc1ccc(/C=N/Nc2ccc3ccccc3n2)o1	18µM*	?	13µM*
CCNC(=O)NC(=O)COC(=O)CCc1nc(=O)c2ccccc2n1C	-9%	-1%	7%
CC(Oc1ccc(Br)cc1)c1nc2c3ccccc3nc(=S)n2[nH]1 (configuration not stated)	1.3µM*	5%	0.28µM*
CCCCCCCC/C=C\CCCCCCCC(=O)NC(C)C(=O)O (configuration not stated)	-1%	-1%	2%
COC(=O)c1sccc1NC(=O)Nc1ccccc1F	13%	13µM*	11%
COc1ccc(CNc2nc(-c3cccc(C#N)c3)nc3ccccc23)c(OC)c1	-8%	nt	?
OCC1CCCN(c2nc(CN3CCCCC3)nc3scc(-c4ccccc4)c23)C1 (configuration not stated)	0%	2%	-25%
O=C(Nc1ccon1)c1ccc(F)c(S(=O)(=O)N2CCCCC2)c1	-6%	nt	21%
CCOC(=O)Cc1nnc(NC(=O)CSc2ncc(-c3ccccc3)nn2)s1	-6%[10 µM]	-3%	13%
O=C(Nc1cccc(S(=O)(=O)N2CCCCC2)c1)c1ccc([N+](=O)[O-])o1	?	1%	10µM*
CCOc1ccc(-n2c(C)cc(C(=O)CCl)c2C)cc1	1%	2%	?
Cc1onc(-c2c(F)cccc2Cl)c1C(=O)NCc1ccc2c(c1)OCO2	1%	nt	2%
CCOc1ccc(-c2ncncc2-c2ccccc2OC)c(O)c1	15%	nt	-41%
CCCCCCNC(=O)c1cn(CC)c2cc(N3CCN(C)CC3)c(F)cc2c1=O	13µM*	nt	11µM*
Nc1nc(-c2ccccc2)cc(-c2ccccc2O)n1	2%	-2%	?
COc1ccc(-c2ncncc2-c2ccc(OC)c(OC)c2)c(O)c1	-8%	nt	-5%
CN1c2ccsc2/C(=N/NC(=O)c2c(F)cccc2F)CS1(=O)=O	5µM*	4%	3.2µM*
SMILES	Gal4-VP16 FLuc	KinaseGlo FLuc	RORg inh
COc1cccc(-c2c(C(=O)N/N=C/c3ccc(C)o3)nnn2-c2nonc2N)c1	?	nt	10µM*
COc1cc2nc(SCc3ccc(F)cc3)n(Cc3cccs3)c(=N)c2cc1OC	?	1%	-1%
Cn1ncc(C(=O)N=S(C)(=O)c2ccccc2)c1[N+](=O)[O-] (configuration not stated)	-3%	nt	10%
O=C(NNC(=S)NCc1ccccc1)c1ccc(Br)o1	-23%	2%	8.9µM*
ClCc1nnc(-c2cc3c(s2)CCCC3)o1	?	8%	6.3µM*
CCOc1ccc(CC2CCC(=O)NC2=O)cc1 (configuration not stated)	-2%	0%	2%
CCc1cccc(NC(=O)CCSCCC(=O)Nc2cccc(CC)c2)c1	4%	-1%	-28%
CN(Cc1ccccn1)C(=O)CC1C(=O)NCCN1Cc1ccc(F)cc1Cl (configuration not stated)	0%	nt	0%
COC(=O)N1C(=O)[C@@](c2ccc(OC)cc2)(C(C)C)N1C(=O)OC	-3%	nt	-40%
COc1ccc(OC)c(NC(=O)CCN2CCCCCC2)c1	-8%	-4%	-19%
CC(C)Oc1cccc(C(=O)NC(=S)Nc2ccc(Cl)c(C(=O)O)c2)c1	?	-2%	-24%
CN(C)CCN1C(=O)c2ccccc2N(C)c2ccccc21	-15%	nt	-16%[10 µM]
CCc1ccc2oc(C(=O)NCCc3ccc(S(N)(=O)=O)cc3)cc(=O)c2c1	-14%	nt	1%
CCn1c(C(c2ccccc2)c2ccccc2)n[nH]c1=S	?	-1%	?
Oc1ccc(Br)cc1/C=N/Nc1nc(N2CCCCC2)nc(N2CCOCC2)n1	-1%	-1%	-13%
COc1ccc(/C=N/NC(=O)c2ccc(NC(C)=O)cc2)cc1COc1ccc(F)cc1F	10µM*	nt	11µM*
CC1=C(C)C(OCCBr)N(c2cc(O)c(Cl)cc2F)C1=O (configuration not stated)	6%	nt	6%
O=C(NC(=S)Nc1ccccc1N1CCCCC1)c1cccs1	?	-1%	1.6µM*
